Experimental data taken from PubChem BioAssay (Tox21).
Results filed as inconclusive are left out. The source made the active and inactive calls. Unless noted, calls come from the whole dose curve; as a rule, active = well fitted curve in the direction sought with a large enough effect in the repeat runs; inconclusive = weak or mixed curves; inactive = no such curve, though single readings can be large; an effect the other way counts as inactive or inconclusive.

Key:
[1] = qHTS assay to identify small molecule agonists of the constitutive androstane receptor (CAR) signaling pathway - cell viability counter screen (AID 1224836); note: nearly all actives have a fitted effect of over 45% in size; note: potency is the fitted concentration of half-maximal effect; for viability change, negative = cytotoxic: series mostly up to about 92 µM
Summary of the method: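 HepG2 cells stably carrying hCAR and a CYP2B6-2.2kb reporter were plated 4 h, then given compounds at 15 concentrations plus PK11195 (final 0.75 uM). After 23 h at 37 C, viability was read by CellTiter-Fluor fluorescence.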

[2] = qHTS assay to identify small molecule antagonists of the constitutive androstane receptor (CAR) signaling pathway - cell viability counter screen (AID 1224837); note: nearly all actives have a fitted effect of over 45% in size; note: potency is the fitted concentration of half-maximal effect; for activity change, negative = cytotoxicity: series mostly up to about 92 µM
Summary of the method: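 Cells are seeded, rested 4 hr at 37 C/5% CO2, dosed with compound (15-point series) and 50 nM CITCO, incubated a further 23 hr, and then CellTiter-Fluor reagent is added before fluorescence is read. The line is HepG2 with stable hCAR and CYP2B6-2.2kb.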

[3] = target: Nuclear receptor subfamily 1 group I member 3 (Homo sapiens) (UniProt Q14994); experiment: qHTS assay to identify small molecule antagonists of the constitutive androstane receptor (CAR) signaling pathway (AID 1224838); note: nearly all actives have a fitted effect of over 40% in size
Summary of the method: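 Luminescence from a CYP2B6-2.2kb promoter reporter in hCAR-expressing HepG2 cells reflects CAR signaling. Cells received compounds at 15 concentrations and 50 nM CITCO (final), then incubated 24 h at 37 C/5% CO2.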

[4] = target: Nuclear receptor subfamily 1 group I member 3 (Homo sapiens) (UniProt Q14994); experiment: qHTS assay to identify small molecule agonists of the constitutive androstane receptor (CAR) signaling pathway (AID 1224839); note: nearly all actives have a fitted effect of over 15% in size; note: potency is the fitted concentration of half-maximal effect;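 for activation: HepG2 cells stably carrying human CAR and a CYP2B6 luciferase reporter; series mostly up to about 92 µM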
Summary of the method: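 HepG2 cells stably expressing hCAR and a CYP2B6-2.2kb luciferase reporter were treated with compounds at 15 concentrations plus 0.75 uM PK11195 (final) for 24 h at 37 C; luminescence was read after ONE-Glo addition.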

[5] = target: Thyrotropin receptor (Homo sapiens) (UniProt P16473); experiment: qHTS assay to identify small molecule agonists of the thyroid stimulating hormone receptor (TSHR) signaling pathway (AID 1224843; calls by dose curve; note: nearly all actives have a fitted effect of over 45% in size)
Summary of the method: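 Agonist-mode screen: TSHR HEK293 cells received test chemicals for half an hour at room temperature, then HTRF cAMP detection reagents for one hour prior to fluorescence measurement. Each chemical ran as a 15-concentration series, triplicated.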

[6] = qHTS assay to identify small molecule antagonists of the estrogen related receptor signaling pathway with the pleiotropic PPARgamma coactivator (PGC) from Tox21 10K library - cell viability counter screen (AID 1224840; active = well fitted cell-killing curve with a large enough effect in the repeat runs, not every such curve was filed as active; note: nearly all actives have a fitted effect of over 40% in size; note: potency is the fitted concentration of half-maximal effect)
Summary of the method: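 Cell viability is measured by CellTiter-Fluor fluorescence in PGC/ERR cells that receive compounds after a 6-hour attachment period and are then incubated 17.5 hours at 37 C.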

[7] = qHTS assay to identify small molecule agonists of the hypoxia (HIF-1) signaling pathway - cell viability counter screen (AID 1224844; calls by dose curve; note: nearly all actives have a fitted effect of over 50% in size; note: potency is the fitted concentration of half-maximal effect)
Summary of the method: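 Viability counter screen: HRE-bla ME-180 cells plated 5 hrs before compound addition, treated 17 hrs at 37C and 5% CO2, then CellTiter-Glo added after the FRET reporter read; luminescence after 30 min.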

[8] = qHTS assay to identify small molecule antagonists of the estrogen related receptor signaling pathway with the pleiotropic PPARgamma coactivator (PGC) from Tox21 10K library (AID 1224841; call rule not given here; note: actives are mostly falling curves and most rising ones were filed inactive; nearly all actives have a fitted effect of over 50% in size; note: potency is the fitted concentration of half-maximal effect; for activity, negative = inhibition: series mostly up to about 92 µM)
Summary of the method: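 Cells stably carrying the PGC/ERR reporter, seeded at 2,000 per well, received pin-transferred compounds 6 h post-plating. Exposure lasted 18 h at 37 C. Signal: One-Glo luminescence.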

[9] = qHTS assay to identify small molecule agonists of the estrogen related receptor signaling pathway with the pleiotropic PPARgamma coactivator (PGC) from Tox21 10K library (AID 1224842); note: nearly all actives have a fitted effect of over 15% in size
Summary of the method: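 PGC/ERR reporter cell line, 2,000 cells per well, incubated 6 h at 37 C before 23 nL compound in DMSO was added. After 18 h at 37 C, One-Glo luminescence read following 30 min at room temperature.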

[10] = target: Luciferin 4-monooxygenase (Photinus pyralis) (UniProt P08659); experiment: qHTS assay to identify small molecule inhibitors of firefly luciferase (AID 1224835); note: nearly all actives have a fitted effect of over 25% in size; note: potency is the fitted concentration of half-maximal effect
Summary of the method: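 Biochemical qHTS: compounds run as interplate titrations against purified firefly enzyme, with D-luciferin and ATP each at its KM concentration. Light output recorded by CCD imaging.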
% is set by controls: 0 for no effect and ±100 for the full control effect.

Sequence of Thyrotropin receptor (Homo sapiens) (P16473 whole entry, looked up): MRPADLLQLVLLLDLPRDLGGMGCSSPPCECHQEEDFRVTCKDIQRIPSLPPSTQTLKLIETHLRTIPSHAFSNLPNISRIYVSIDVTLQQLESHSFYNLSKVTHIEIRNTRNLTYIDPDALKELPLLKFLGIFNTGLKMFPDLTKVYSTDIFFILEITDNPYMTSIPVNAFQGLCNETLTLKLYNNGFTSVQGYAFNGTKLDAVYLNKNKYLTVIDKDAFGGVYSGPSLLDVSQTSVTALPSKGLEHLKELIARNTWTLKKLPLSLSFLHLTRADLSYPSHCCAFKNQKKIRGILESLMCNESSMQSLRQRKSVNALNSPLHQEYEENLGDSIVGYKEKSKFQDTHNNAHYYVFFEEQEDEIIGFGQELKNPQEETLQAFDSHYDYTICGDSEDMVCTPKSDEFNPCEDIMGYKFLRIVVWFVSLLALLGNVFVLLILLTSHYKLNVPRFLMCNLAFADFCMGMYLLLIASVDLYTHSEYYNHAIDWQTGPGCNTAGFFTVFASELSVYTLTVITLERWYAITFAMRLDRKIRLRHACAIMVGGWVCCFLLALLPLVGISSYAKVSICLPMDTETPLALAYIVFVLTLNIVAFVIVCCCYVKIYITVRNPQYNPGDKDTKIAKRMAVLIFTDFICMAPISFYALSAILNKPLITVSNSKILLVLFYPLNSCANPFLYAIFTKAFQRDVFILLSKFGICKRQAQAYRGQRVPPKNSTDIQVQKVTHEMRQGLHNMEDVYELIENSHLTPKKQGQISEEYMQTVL
Sequence of Luciferin 4-monooxygenase (Photinus pyralis) (P08659 whole entry, looked up): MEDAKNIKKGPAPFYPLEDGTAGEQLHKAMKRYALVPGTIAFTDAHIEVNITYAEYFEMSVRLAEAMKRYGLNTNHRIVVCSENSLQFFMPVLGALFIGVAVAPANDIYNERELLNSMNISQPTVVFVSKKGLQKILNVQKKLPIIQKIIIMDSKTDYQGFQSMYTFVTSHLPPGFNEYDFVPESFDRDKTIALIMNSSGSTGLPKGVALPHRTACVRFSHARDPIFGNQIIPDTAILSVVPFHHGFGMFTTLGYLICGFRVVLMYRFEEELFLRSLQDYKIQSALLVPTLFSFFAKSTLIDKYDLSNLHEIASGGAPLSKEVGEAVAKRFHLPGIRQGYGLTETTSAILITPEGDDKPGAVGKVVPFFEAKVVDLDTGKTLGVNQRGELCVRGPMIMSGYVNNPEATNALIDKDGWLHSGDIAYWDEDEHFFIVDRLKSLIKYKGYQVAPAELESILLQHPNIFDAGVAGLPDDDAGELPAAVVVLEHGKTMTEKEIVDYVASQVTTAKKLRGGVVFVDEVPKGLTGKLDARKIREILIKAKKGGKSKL
Sequence of Nuclear receptor subfamily 1 group I member 3 (Homo sapiens) (Q14994 whole entry, looked up): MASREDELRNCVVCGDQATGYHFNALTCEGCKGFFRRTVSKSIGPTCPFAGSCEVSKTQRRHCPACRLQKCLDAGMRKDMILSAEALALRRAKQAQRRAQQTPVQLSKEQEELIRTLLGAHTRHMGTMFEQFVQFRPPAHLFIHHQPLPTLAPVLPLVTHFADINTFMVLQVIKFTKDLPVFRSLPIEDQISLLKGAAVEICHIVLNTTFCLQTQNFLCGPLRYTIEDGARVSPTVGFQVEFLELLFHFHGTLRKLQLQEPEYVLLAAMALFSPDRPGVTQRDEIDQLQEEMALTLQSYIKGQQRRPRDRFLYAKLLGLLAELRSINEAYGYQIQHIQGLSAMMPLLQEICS

CCCCC(=O)OCC(=O)[C@H]1[C@H](C)C[C@H]2[C@@H]3C[C@H](F)C4=CC(=O)C=C[C@]4(C)[C@@]3(F)[C@@H](O)C[C@@]21C
inactive: Potency [1] | Potency [2] | Potency [3] | Potency [4] | Potency [5]

CC(C)(COC(=O)c1ccccc1)COC(=O)c1ccccc1
inactive: Potency [1] | Potency [2] | Potency [3] | Potency [4] | Potency [6] | Potency [7]

CCO[C@H](Cc1ccc(OCCc2ccc(OS(C)(=O)=O)cc2)cc1)C(=O)O
inactive: Potency [1] | Potency [2] | Potency [3] | Potency [6] | Potency [7]

O=C(O)c1nc(Cl)c(Cl)c(Cl)c1Cl
inactive: Potency [1] | Potency [2] | Potency [3] | Potency [6] | Potency [8] | Potency [9] | Potency [7]
active: Potency [4] 17.2 µM

CCC(C)O (centres undefined)
inactive: Potency [1] | Potency [2] | Potency [3] | Potency [4] | Potency [5] | Potency [7]

O=S(=O)(Oc1ccc(Cl)cc1)c1ccccc1
inactive: Potency [1] | Potency [2] | Potency [6] | Potency [8] | Potency [9] | Potency [5] | Potency [7]

CCNc1cc(O)ccc1C
inactive: Potency [1] | Potency [2] | Potency [3] | Potency [6] | Potency [8] | Potency [9] | Potency [7]

C[C@@H]1C[C@H]2[C@@H]3CCC4=CC(=O)C=C[C@]4(C)[C@@]3(F)[C@@H](O)C[C@]2(C)[C@@]1(O)C(=O)COC(=O)c1ccncc1
inactive: Potency [1] | Potency [2] | Potency [4] | Potency [6] | Potency [5]

CCOC(=O)Cc1cccc2ccccc12
inactive: Potency [1] | Potency [2] | Potency [3] | Potency [6] | Potency [8] | Potency [9] | Potency [7]
active: Potency [4] 30.6 µM

O=S(c1cc(Cl)cc(Cl)c1O)c1cc(Cl)cc(Cl)c1O
inactive: Potency [1] | Potency [2] | Potency [3] | Potency [4] | Potency [6] | Potency [8] | Potency [9] | Potency [5]

Nc1ncn([C@H]2C[C@H](O)[C@@H](CO)O2)c(=O)n1
inactive: Potency [1] | Potency [2] | Potency [3] | Potency [7]

CN(C)c1ccc(/C=C/c2ccc([N+](=O)[O-])cc2)cc1
inactive: viability change, negative = cytotoxic [1] 5.96% [at 8.39 µM] | activity change, negative = cytotoxicity [2] 11.7% [at 8.39 µM] | activity, negative = inhibition [3] 47.3% [at 8.39 µM] | activation [5] -1.26% [at 8.39 µM] | activity change, negative = cytotoxicity [7] -6.06% [at 6.97 µM]
active: Potency [4] 0.872 µM

COc1cc(Cl)ccc1Oc1ccc(Cl)cc1Cl
inactive: Potency [1] | Potency [2] | Potency [8] | Potency [5] | Potency [7]
active: Potency [4] 29.8 µM

O=C(Cl)c1cc(C(=O)Cl)cc(C(=O)Cl)c1
inactive: Potency [1] | Potency [2] | Potency [6] | Potency [5]

Cc1[nH]c(C)c(Cl)c(=O)c1Cl
inactive: viability change, negative = cytotoxic [1] 3.99% [at 19 µM] | activity change, negative = cytotoxicity [2] 8.34% [at 19 µM] | viability change, negative = cytotoxic [6] 12.2% [at 19 µM] | activation [5] 2.76% [at 19 µM] | activity change, negative = cytotoxicity [7] 12.4% [at 15.8 µM]

O=C(Nc1ccc(S(=O)(=O)N2CCOCC2)cc1)c1cc(Cl)ccc1NS(=O)(=O)c1ccc(Cl)s1
inactive: Potency [1] | Potency [2] | Potency [6] | Potency [8] | Potency [9] | Potency [5] | Potency [7]

Brc1c2ccccc2cc2ccccc12
active: Potency [4] 55 µM
inactive: Potency [1] | Potency [2] | Potency [5] | Potency [7]

COc1ccnc(CS(=O)c2nc3ccc(OC(F)F)cc3[nH]2)c1OC (centres undefined)
inactive: Potency [1] | Potency [2] | Potency [3] | Potency [4] | Potency [6] | Potency [5] | Potency [7]

CCCCCCOC(=O)NC(=N)c1ccc(NCc2nc3cc(C(=O)N(CCC(=O)OCC)c4ccccn4)ccc3n2C)cc1
inactive: Potency [1] | Potency [2] | Potency [3] | Potency [4] | Potency [9] | Potency [5]
active: Potency [6] 29.8 µM | Potency [8] 16.8 µM | Potency [7] 23.9 µM

S=C([S-])NCCNC(=S)[S-].[Mn+2]
inactive: Potency [6] | Potency [5] | Potency [7]
active: Potency [10] 12.6 µM

CCN(CC)CCNc1ccc(CNC=O)c2sc3ccc(OC)cc3c(=O)c12
active: Potency [1] 8.63 µM | Potency [2] 8.63 µM | Potency [6] 6.11 µM | Potency [7] 24.5 µM
inactive: Potency [8] | Potency [5]

CNCCCCOc1ccccc1Cc1ccccc1
active: Potency [6] 29.8 µM
inactive: Potency [10] | Potency [4] | Potency [5] | Potency [7]

Cc1cc(N)c2cc(NC(=O)Nc3ccc4nc(C)cc(N)c4c3)ccc2n1
inactive: Potency [1] | Potency [2] | Potency [3] | Potency [4] | Potency [6]

CCc1cc(C2=C(C(=O)O)N(c3ccccc3C(F)(F)F)S(=O)(=O)c3ccccc32)cc2c1OCO2
active: Potency [8] 30.3 µM | Potency [7] 21.6 µM
inactive: Potency [10] | Potency [4] | Potency [9]

O=C(O)C(S)C(S)C(=O)O (centres undefined)
inactive: Potency [1] | Potency [2] | Potency [3] | Potency [4] | Potency [6] | Potency [5] | Potency [7]

c1ccc(CNCCNCc2ccccc2)cc1
inactive: Potency [1] | Potency [2] | Potency [4] | Potency [6] | Potency [5] | Potency [7]

C1CCCNCCC1
inactive: Potency [1] | Potency [2] | Potency [6] | Potency [9] | Potency [5] | Potency [7]
active: Potency [8] 4.32 µM

O=C1C(O)=C(O)C(=O)C(O)=C1O
inactive: Potency [1] | Potency [2] | Potency [4] | Potency [6] | Potency [5] | Potency [7]
